Source: PubChem BioAssay AID624391 (National Center for Advancing Translational Sciences (NCATS), 2012)
The source made the active and inactive calls. The call rests on the fitted dose curve; in most records, active means well fitted curve in the direction sought with a large enough effect; inactive means no such curve, though single readings can be large or run the other way.

biological target: Pyruvate kinase PKM (Homo sapiens) (UniProt P14618); test: qHTS for Activators of Human Muscle Isoform 2 Pyruvate Kinase: Extended Characterization for Probe 2; conditions: purified hPK-M2, Kinase-Glo ATP luminescence, 1 h
Experimental: Human pyruvate kinase muscle 2 (hPK-M2) enzyme was supplied as a highly purified (>95% pure) preparation from Harvard Medical School and assayed for its ability to generate ATP from ADP using phosphoenolpyruvate (PEP) as a substrate. ATP generation was detected in a coupled reaction by luciferase-mediated luminescence, an ATP-dependent process. […] The enzyme was assayed at an intermediate level of activity to screen for both inhibitors and activators. NIH Chemical Genomics Center [NCGC] NIH Molecular Libraries Probe Centers Network [MLPCN] MLPCN Grant: MH085679 Assay Submitter (PI): Matthew G. Vander Heiden, Harvard Medical School
Three uL of substrate mix (at r.t.) in assay buffer (50 mM Imidazole pH7.2, 50 mM KCl, 7 mM MgCl2, 0.01% Tween 20, 0.05% BSA) was dispensed into white solid bottom 1,536 well microtiter plates so that the final concentrations of substrates in the assay were 0.1 mM ADP and 0.5 mM PEP. 23 nL of compound were delivered by a pin tool and 1 uL of enzyme mix (final concentration of 0.1 nM) in assay buffer (4 degree Celsius) was added. Plates were incubated at room temperature for 1 hour. Two uL of detection mix (Kinase-Glo, Promega; at 4 degree Celsius protected from light) was added and luminescence read by a ViewLux (Perkin Elmer) at 1 second exposure/plate. Data were normalized to the uninhibited (column 3) and AC100 inhibition (no enzyme in column 2). To monitor activation, the first column contained a titration of the activator, NCGC00031955-03 (16-point 1:2 dilutions in duplicate starting at 57 uM) and the first 16 rows of column 4 contained 57 uM of NCGC00031955-03.

Pyruvate kinase PKM (Homo sapiens), sequence (P14618 whole entry, looked up, canonical isoform): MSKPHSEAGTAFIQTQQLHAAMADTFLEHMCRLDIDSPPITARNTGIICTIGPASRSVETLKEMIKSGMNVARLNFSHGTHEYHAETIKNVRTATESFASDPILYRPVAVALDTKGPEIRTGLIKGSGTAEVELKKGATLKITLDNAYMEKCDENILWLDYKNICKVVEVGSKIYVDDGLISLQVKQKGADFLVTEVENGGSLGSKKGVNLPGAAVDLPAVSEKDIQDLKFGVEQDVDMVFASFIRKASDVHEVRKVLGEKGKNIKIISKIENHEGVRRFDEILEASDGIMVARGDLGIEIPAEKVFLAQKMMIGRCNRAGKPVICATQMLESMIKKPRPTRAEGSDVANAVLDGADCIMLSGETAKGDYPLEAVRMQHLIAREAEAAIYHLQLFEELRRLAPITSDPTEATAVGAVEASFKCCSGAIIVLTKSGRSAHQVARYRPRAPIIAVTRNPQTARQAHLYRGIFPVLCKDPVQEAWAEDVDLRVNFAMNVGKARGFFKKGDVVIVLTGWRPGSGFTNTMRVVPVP

Potency, active:
O=S(=O)(c1ccc2c(c1)OCCO2)N1CCN(S(=O)(=O)c2c(F)cccc2F)CC1 81.9 nM
Cc1ccc(NS(=O)(=O)c2ccc3c(c2)CCC(=O)N3)cc1C 163 nM
COc1cccc(Cn2ncc3c4sc(S(C)=O)cc4n(C)c3c2=O)c1 (stereo not drawn) 73 nM
